# According to ChEMBL document CHEMBL3988442, “University of Dundee, Small-Polar-MMV Screening Library” (2021):
# For some assays here: Results with a measured potency or affinity are listed apart.
# How the values were obtained:
# Set-up in all cases: scale not given: direction of the effect not stated beside the values
# [1] = target: Protein translocase subunit SecA (Escherichia coli (strain K12)) (UniProt P10408); test: Assay to Identify E. coli SecA ATPase Inhibitors; assay type: functional; conditions: 30 µM
# Protein translocase subunit SecA (Escherichia coli (strain K12)), sequence (P10408 whole entry): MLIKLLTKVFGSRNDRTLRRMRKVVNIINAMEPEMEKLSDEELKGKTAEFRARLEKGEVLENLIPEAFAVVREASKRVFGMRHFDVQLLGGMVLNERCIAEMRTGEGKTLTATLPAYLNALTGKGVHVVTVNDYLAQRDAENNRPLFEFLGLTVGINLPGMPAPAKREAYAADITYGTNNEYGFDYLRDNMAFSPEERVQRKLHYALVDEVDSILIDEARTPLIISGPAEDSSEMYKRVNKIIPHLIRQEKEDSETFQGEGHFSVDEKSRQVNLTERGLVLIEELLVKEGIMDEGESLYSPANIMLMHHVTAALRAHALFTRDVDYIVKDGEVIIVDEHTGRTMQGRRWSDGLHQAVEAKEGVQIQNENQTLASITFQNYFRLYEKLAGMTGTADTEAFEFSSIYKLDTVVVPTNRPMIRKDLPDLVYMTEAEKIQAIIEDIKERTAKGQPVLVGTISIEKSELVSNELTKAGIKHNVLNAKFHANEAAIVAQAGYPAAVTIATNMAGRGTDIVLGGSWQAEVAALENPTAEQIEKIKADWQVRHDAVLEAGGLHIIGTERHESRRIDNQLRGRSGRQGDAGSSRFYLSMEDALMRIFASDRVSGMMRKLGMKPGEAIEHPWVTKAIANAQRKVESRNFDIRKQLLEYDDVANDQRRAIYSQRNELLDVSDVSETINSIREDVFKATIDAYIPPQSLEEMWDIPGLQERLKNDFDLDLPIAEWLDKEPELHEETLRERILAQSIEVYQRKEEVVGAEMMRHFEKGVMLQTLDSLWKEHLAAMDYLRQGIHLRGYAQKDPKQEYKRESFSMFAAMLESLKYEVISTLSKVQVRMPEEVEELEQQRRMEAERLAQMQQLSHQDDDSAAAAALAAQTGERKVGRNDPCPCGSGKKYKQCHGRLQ
# [2] = target: T1, Ubiquitin-activating enzyme e1, putative (Leishmania donovani (strain BPK282A1)) (UniProt E9BSI1); test: Leishmania donovani Ubiquitin Activating Enzyme (LdE1); assay type: functional; conditions: 30 µM
# T1 sequence (whole entry): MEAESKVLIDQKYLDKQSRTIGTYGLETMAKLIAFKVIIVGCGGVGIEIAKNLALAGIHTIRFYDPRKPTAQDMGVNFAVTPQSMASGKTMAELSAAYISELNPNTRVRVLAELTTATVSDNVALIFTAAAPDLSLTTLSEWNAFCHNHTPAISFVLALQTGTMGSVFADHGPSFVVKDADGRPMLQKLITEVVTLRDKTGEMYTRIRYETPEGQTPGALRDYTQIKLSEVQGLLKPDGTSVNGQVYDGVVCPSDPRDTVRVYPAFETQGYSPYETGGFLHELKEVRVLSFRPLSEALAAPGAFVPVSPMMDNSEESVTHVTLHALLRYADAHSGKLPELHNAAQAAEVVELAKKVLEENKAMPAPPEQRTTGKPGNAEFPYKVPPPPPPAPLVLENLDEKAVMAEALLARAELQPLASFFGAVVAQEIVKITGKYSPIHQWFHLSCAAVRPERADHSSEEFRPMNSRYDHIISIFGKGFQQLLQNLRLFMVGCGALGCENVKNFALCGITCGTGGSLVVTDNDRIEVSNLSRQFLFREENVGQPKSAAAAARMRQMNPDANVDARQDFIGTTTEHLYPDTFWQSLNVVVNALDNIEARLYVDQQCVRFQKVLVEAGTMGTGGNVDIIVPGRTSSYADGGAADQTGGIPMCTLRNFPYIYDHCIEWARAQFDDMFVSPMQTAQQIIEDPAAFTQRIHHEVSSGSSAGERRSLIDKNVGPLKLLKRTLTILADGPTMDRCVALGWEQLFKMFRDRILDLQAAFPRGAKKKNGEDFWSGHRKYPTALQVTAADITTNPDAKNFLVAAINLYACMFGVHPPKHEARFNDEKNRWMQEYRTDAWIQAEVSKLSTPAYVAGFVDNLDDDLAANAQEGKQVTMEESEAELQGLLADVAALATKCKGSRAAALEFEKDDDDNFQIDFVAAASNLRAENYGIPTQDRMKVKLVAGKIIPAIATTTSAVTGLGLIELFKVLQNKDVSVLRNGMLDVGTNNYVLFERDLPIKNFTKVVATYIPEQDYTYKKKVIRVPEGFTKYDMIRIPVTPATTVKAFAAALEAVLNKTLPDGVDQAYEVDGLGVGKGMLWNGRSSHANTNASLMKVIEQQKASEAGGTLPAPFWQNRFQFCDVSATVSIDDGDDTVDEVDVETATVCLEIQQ
# [3] = target: AMP-activated protein kinase, AMPK (Homo sapiens) (UniProt P54646+O43741+P54619+Q9UGJ0+Q9Y478+Q13131+Q9UGI9); test: AMP-dependent Kinase enzyme assay. An in vitro enzyme assay that detects ADP turnover that is directly proportional to AMPK activity. This uses naive AMPK that is activated during the assay with MK-8722; assay type: functional; conditions: 30 µM
# [4] = target: Sialic acid-binding Ig-like lectin 9 (Homo sapiens) (UniProt Q9Y336); test: Hs-Siglec9 ALPHAscreen SOP 20170721; conditions: 10 µM
# Sialic acid-binding Ig-like lectin 9 (Homo sapiens), sequence (Q9Y336 whole entry): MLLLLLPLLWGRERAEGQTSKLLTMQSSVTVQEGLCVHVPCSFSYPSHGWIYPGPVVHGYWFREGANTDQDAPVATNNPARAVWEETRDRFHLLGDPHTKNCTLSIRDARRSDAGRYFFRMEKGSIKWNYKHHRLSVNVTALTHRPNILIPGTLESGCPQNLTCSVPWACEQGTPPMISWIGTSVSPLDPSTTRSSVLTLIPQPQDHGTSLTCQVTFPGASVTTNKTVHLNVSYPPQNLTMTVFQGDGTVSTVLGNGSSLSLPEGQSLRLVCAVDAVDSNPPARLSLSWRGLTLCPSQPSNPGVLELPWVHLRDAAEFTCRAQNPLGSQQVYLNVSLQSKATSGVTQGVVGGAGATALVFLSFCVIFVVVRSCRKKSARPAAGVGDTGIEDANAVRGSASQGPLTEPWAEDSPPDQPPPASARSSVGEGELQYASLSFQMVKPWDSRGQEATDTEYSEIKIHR
# Trypanosoma cruzi = test: Trypanosoma cruzi phosphomannomutase and mannose-1-phosphate guanylyltransferase assay; assay type: functional; conditions: 10 µM
# [5] = target: T2, Arginase-2, mitochondrial (Homo sapiens) (UniProt P78540); test: in vitro enzyme assay to detect the production of urea directly proportional to the activity of Arginase II; assay type: functional; conditions: 33.3 µM; note: in the data most compounds retested in dose-response had high values
# T2 sequence (whole entry): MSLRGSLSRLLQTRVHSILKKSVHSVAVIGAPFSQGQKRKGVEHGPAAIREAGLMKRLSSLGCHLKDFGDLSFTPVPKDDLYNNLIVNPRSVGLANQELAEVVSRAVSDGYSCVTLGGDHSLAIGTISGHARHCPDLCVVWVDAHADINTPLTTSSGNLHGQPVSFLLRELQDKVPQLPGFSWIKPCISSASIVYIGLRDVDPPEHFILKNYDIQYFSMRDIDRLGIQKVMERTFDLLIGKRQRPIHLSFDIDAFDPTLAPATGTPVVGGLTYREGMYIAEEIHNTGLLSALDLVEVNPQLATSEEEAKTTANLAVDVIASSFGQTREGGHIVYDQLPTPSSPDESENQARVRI
# [6] = target: T3, Proteasome subunit beta (Trypanosoma cruzi) (UniProt O96673); test: Trypanosoma cruzi proteasome chymotrypsin-like activity (TcProtChymo) assay.; note: in the data most compounds retested in dose-response had high values; assay type: functional; conditions: 9.37 µM
# T3 sequence (whole entry): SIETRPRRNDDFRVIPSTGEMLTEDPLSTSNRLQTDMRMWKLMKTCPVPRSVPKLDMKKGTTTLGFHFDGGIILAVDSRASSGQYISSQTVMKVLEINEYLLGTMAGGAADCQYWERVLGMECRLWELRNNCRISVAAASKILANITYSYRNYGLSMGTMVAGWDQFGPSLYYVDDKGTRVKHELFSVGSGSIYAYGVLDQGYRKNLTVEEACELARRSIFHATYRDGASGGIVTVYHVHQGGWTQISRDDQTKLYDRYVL
# Homo sapiens = species on record: Homo sapiens; test: To identify inhibition of the IFN signalling (Jak-Stat) pathway via expression of an eGFP reporter gene under the control of an IFN-stimulated response element (ISRE) containing MxA promoter.; assay type: functional; conditions: 30 µM
# [7] = target: T4, Tyrosyl-tRNA synthetase, putative (Trypanosoma cruzi (strain CL Brener)) (UniProt Q4DSP6); test: Trypanosoma cruzi tyrosyl tRNA synthetase (TcYRS) _High Tyrosine SOP; assay type: functional; conditions: 30 µM; note: in the data most compounds retested in dose-response had high values
# T4 sequence (whole entry): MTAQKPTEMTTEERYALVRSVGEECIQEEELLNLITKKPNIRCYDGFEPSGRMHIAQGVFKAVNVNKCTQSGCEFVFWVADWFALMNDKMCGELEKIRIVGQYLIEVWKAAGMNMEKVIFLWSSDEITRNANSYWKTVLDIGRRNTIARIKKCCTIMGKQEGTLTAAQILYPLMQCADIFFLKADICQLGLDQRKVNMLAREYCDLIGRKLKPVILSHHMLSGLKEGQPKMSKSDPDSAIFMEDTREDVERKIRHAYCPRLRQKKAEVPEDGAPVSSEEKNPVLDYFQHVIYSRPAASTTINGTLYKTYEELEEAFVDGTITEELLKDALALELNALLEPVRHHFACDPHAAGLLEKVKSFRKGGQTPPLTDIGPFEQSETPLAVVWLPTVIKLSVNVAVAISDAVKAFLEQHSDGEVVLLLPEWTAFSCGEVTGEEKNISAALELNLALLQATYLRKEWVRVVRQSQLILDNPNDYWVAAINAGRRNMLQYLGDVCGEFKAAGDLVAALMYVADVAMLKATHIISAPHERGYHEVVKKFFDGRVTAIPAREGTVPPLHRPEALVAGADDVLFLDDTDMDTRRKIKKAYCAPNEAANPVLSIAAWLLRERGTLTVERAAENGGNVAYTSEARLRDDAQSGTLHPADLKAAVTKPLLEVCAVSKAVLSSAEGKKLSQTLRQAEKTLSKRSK
# [8] = target: T4, Tyrosyl-tRNA synthetase, putative (Trypanosoma cruzi (strain CL Brener)); test: Trypanosoma cruzi tyrosyl tRNA synthetase (TcYRS) SOP; assay type: functional; conditions: 30 µM
# [9] = target: Chromo domain-containing protein 1 (Saccharomyces cerevisiae (strain ATCC 204508 / S288c) (Baker's yeast)) (UniProt P32657); test: ScCHD-1 Enzyme Inhibition Assay; assay type: functional; conditions: 30 µM; note: in the data most compounds retested in dose-response had high values
# Chromo domain-containing protein 1 (Saccharomyces cerevisiae (strain ATCC 204508 / S288c) (Baker's yeast)), sequence (P32657 whole entry, the tested form may be a part): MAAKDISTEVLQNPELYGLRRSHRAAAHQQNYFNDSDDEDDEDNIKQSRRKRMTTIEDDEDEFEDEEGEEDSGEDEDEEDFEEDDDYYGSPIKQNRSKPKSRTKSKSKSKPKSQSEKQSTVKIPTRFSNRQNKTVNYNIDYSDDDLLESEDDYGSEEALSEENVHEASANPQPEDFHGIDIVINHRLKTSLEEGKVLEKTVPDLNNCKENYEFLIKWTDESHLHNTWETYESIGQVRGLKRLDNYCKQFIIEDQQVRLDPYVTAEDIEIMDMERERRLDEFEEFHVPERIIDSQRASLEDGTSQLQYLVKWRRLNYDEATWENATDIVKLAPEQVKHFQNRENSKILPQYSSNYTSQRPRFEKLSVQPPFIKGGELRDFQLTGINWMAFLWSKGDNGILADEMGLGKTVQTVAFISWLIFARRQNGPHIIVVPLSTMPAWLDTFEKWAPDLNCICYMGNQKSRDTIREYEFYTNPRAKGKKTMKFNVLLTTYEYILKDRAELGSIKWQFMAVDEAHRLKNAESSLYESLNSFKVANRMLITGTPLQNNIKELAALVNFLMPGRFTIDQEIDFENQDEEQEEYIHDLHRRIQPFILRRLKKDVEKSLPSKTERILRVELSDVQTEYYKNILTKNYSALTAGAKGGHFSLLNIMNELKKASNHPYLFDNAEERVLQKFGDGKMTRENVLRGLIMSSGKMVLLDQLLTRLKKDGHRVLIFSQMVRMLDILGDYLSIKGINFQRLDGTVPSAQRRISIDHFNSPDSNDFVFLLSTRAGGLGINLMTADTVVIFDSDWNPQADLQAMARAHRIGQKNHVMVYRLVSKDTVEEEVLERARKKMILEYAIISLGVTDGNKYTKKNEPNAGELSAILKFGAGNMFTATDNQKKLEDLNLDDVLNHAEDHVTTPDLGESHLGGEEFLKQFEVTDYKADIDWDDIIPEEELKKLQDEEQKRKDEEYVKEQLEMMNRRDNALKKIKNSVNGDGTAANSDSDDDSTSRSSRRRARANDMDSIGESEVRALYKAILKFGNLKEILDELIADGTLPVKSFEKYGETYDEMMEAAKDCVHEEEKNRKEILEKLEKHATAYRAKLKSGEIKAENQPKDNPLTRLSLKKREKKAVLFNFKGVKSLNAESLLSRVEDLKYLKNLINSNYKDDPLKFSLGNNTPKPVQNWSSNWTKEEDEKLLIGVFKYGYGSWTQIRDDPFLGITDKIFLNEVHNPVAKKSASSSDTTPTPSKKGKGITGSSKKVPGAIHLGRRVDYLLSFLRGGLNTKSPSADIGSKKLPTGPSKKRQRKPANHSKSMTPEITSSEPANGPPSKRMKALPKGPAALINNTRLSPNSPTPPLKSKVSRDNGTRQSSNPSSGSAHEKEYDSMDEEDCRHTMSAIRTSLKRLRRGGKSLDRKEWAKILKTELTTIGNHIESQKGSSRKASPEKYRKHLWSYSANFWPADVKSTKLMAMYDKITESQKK
Structure (SMILES),Percent Effect [1],Percent Effect [2],Percent Effect [3],Percent Effect [4],Percent Effect (Trypanosoma cruzi),Percent Effect [5],Percent Effect [6],Percent Effect (Homo sapiens),Percent Effect [7],Percent Effect [8],Percent Effect [9]
CC(NC(=O)NCCCn1cccn1)c1cccnc1 (stereo unspecified),-4.3%,-2.67%,-0.757%,-5.85%,-4.77%,-3.12%,7.85%,1.99%,-1.64%,-6.17%,6.57%
CN1CC(=O)N(c2cccc(F)c2)CC12CCNC2 (stereo unspecified),-5.9%,0%,3.44%,-2.82%,-3.03%,-4.78%,10.7%,12.5%,-1.08%,5.13%,1.85%
Cc1nc(C2CCCN(C(=O)Cn3ccccc3=O)C2)no1 (stereo unspecified),-0.276%,0%,3.05%,1.79%,-0.564%,4.6%,-4.84%,8.71%,2.45%,4.88%,3.7%
Cc1cc(CN(C)C(=O)c2cccc(N3CCCC3=O)c2)no1,-1.16%,20.2%,-7.29%,-9%,-4.25%,-0.76%,12.2%,13.3%,3.45%,16.5%,-4.16%
Cn1cc(CN2CCc3nc(-c4ccccn4)nc(O)c3C2)cn1,-7.26%,2.67%,-8.66%,8.08%,6.69%,-3.96%,-0.617%,-0.651%,10.6%,29.5%,-10.9%
CN(Cc1nccn1CC(F)(F)F)C(=O)c1ccc(F)c(F)c1,-4.78%,5.26%,7.84%,5.27%,-1.46%,0%,10.4%,4.07%,4.25%,13%,26.9%
O=C(c1cccnc1)N1CCC2(CC1)CCN(c1ccsc1)C2=O,-4.05%,-2.6%,1.54%,-7.82%,-1.28%,-4.52%,12%,-7.6%,-5.29%,-6.41%,0.0389%
Cc1cnc(N2CCCC3(CCN(Cc4csc(C)n4)C3=O)C2)nc1 (stereo unspecified),-1.53%,10.7%,2.83%,3.4%,0.965%,-54.3%,5.64%,-4.88%,4.17%,20%,-8.92%
CCCc1n[nH]c(C2CN(CCNS(=O)(=O)CC)CCO2)n1 (stereo unspecified),-1.25%,19%,4.75%,-2.28%,-0.718%,1.5%,12.9%,18.3%,8.33%,15.2%,-20.1%
Cc1ccc(NC2CCN(C(=O)CC3CCCO3)CC2)nn1 (stereo unspecified),-3.13%,-5.41%,-10.4%,8.84%,-2.17%,2%,1.8%,5.87%,1.48%,-8.64%,0.857%
Cc1cc(F)ccc1CN1CCC(O)(CN2CCCCC2)C1 (stereo unspecified),-6.21%,5.33%,-7.83%,3.56%,-1.46%,-1.04%,19.2%,-1.85%,4.92%,8.64%,-4.93%
CCc1cnc(CN(C(C)=O)C2CCN(CCc3cccs3)C2)o1 (stereo unspecified),-3.22%,13.2%,0.738%,-12.5%,-4.95%,2.16%,21.6%,4.61%,7.39%,6.17%,-8.12%
NC(=O)COc1ccc(CNCc2ccc(F)c(F)c2)cc1,-4.2%,6.94%,2.35%,-0.752%,0.486%,3.53%,11.2%,-7.28%,7.37%,7.69%,-2.75%
CN(CCC#N)C(=O)CCOc1cccc(F)c1,-2.84%,10.5%,0.343%,-8.13%,-0.876%,-4.73%,10.3%,20.8%,3.19%,10.4%,-3.22%
Cc1nc(C2CCCN(C(=O)c3cc(Cl)c[nH]3)C2)no1 (stereo unspecified),-5.67%,12.7%,-0.617%,10.9%,3.87%,-6.46%,1.88%,-5.6%,5.42%,13.9%,-7.78%
CC(=O)Nc1nc(C(=O)N2CCCC(n3ccnc3)C2)cs1 (stereo unspecified),-2.04%,-7.89%,-5.64%,-2.76%,-6.44%,3.6%,-6.34%,-6.45%,2.46%,1.24%,5.04%
